# Results as given in PMC8384837, “Expanding the binding specificity for RNA recognition by a PUF domain”.
# What was measured:
# Assay in all cases: yeast three-hybrid, YBZ-1, SC-Leu-His + 0.5 mM 3-AT, 4 days
# Conditions in all cases: tags: N-Gal4 AD-HA kept; label: inside an RPR1-promoter hybrid RNA with tandem MS2 sites; ssRNA
# PUM1 PUF domain R5-RDR = PUM1 PUF domain R5-RDR (Homo sapiens, UniProt Q14671 828-1176, C1007R;R1008D;Q1011R)
# Summary of the method: (§1)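 Pumilio-1 PUF domain libraries, randomized at the three base-contacting residues of each repeat, were co-expressed with matching RNA elements from a centromeric plasmid in strain YBZ-1, which carries a LexA–MS2 coat fusion and a HIS3 reporter. Transformants grew for four days on SC-Leu (input) or on SC-Leu-His + 0.5 mM 3-AT (selection), and the repeat regions were PCR-amplified and Illumina-sequenced. The interaction score is the log change in variant frequency from input to selection. That logarithm is base 2, with a pseudocount of 1 where a variant was absent.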
# PUM1 PUF domain R5-QCH = PUM1 PUF domain R5-QCH (Homo sapiens, UniProt Q14671 828-1176, C1007Q;R1008C;Q1011H)
# Summary of the method: as §1
# PUM1 PUF domain R1-ERV = PUM1 PUF domain R1-ERV (Homo sapiens, UniProt Q14671 828-1176, S863E;Q867V)
# Summary of the method: as §1
# PUM1 PUF domain R5-QAK = PUM1 PUF domain R5-QAK (Homo sapiens, UniProt Q14671 828-1176, C1007Q;R1008A;Q1011K)
# Summary of the method: as §1
# PUM1 PUF domain R5-LNR = PUM1 PUF domain R5-LNR (Homo sapiens, UniProt Q14671 828-1176, C1007L;R1008N;Q1011R)
# Summary of the method: as §1
# PUM1 PUF domain R5-RFM = PUM1 PUF domain R5-RFM (Homo sapiens, UniProt Q14671 828-1176, C1007R;R1008F;Q1011M)
# Summary of the method: as §1
# PUM1 PUF domain R5-KCV = PUM1 PUF domain R5-KCV (Homo sapiens, UniProt Q14671 828-1176, C1007K;R1008C;Q1011V)
# Summary of the method: as §1
# PUM1 PUF domain R7-LWG = PUM1 PUF domain R7-LWG (Homo sapiens, UniProt Q14671 828-1176, S1079L;N1080W;E1083G)
# Summary of the method: as §1
# PUM1 PUF domain R7-KWR = PUM1 PUF domain R7-KWR (Homo sapiens, UniProt Q14671 828-1176, S1079K;N1080W;E1083R)
# Summary of the method: as §1
# PUM1 PUF domain R3-LWG = PUM1 PUF domain R3-LWG (Homo sapiens, UniProt Q14671 828-1176, C935L;R936W;Q939G)
# Summary of the method: as §1
# PUM1 PUF domain R3-GYW = PUM1 PUF domain R3-GYW (Homo sapiens, UniProt Q14671 828-1176, C935G;R936Y;Q939W)
# Summary of the method: as §1
# PUM1 PUF domain R4-TPC = PUM1 PUF domain R4-TPC (Homo sapiens, UniProt Q14671 828-1176, N971T;H972P;Q975C)
# Summary of the method: as §1
# PUM1 PUF domain R5-KRW = PUM1 PUF domain R5-KRW (Homo sapiens, UniProt Q14671 828-1176, C1007K;Q1011W)
# Summary of the method: as §1
# PUM1 PUF domain R8-PKR = PUM1 PUF domain R8-PKR (Homo sapiens, UniProt Q14671 828-1176, N1122P;Y1123K;Q1126R)
# Summary of the method: as §1
# PUM1 PUF domain R8-GWR = PUM1 PUF domain R8-GWR (Homo sapiens, UniProt Q14671 828-1176, N1122G;Y1123W;Q1126R)
# Summary of the method: as §1
# PUM1 PUF domain R2-RRG = PUM1 PUF domain R2-RRG (Homo sapiens, UniProt Q14671 828-1176, N899R;Y900R;Q903G)
# Summary of the method: as §1
# PUM1 PUF domain R5-IHE = PUM1 PUF domain R5-IHE (Homo sapiens, UniProt Q14671 828-1176, C1007I;R1008H;Q1011E)
# Summary of the method: as §1
# PUM1 PUF domain R7-QNE = PUM1 PUF domain R7-QNE (Homo sapiens, UniProt Q14671 828-1176, S1079Q)
# Summary of the method: as §1
# PUM1 PUF domain R3-TRG = PUM1 PUF domain R3-TRG (Homo sapiens, UniProt Q14671 828-1176, C935T;Q939G)
# Summary of the method: as §1
# PUM1 PUF domain R6-VYQ = biological target: T1, PUM1 PUF domain R6-VYQ (Homo sapiens, UniProt Q14671 828-1176, N1043V)
# T1 sequence: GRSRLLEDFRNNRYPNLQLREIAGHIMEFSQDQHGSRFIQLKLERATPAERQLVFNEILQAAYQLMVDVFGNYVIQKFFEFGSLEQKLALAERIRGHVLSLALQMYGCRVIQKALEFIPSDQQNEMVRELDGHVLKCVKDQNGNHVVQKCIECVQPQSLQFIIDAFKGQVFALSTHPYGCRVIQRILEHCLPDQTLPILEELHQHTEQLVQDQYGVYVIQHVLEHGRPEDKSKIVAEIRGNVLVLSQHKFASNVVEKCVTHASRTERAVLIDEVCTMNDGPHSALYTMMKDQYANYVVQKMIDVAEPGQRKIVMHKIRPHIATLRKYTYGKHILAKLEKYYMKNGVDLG
# Summary of the method: as §1
sequence,measurement,setting,value
GGCUAGAACUAGUGGAUCCCCCGGCGCCCGGCGGCUCGAGCCCGGGUAAGUGUGAAUAGUCUGCAUGCCGCCGGGCGCCAUGCCUGCAGGUCGACUCUAGAAAACAUG,binding signal,PUM1 PUF domain R5-RDR,2.62 log2 enrichment (interaction score)
same,binding signal,PUM1 PUF domain R5-QCH,3.31 log2 enrichment (interaction score)
GGCUAGAACUAGUGGAUCCCCCGGCGCCCGGCGGCUCGAGCCCGGGUAAGUGUAAAUCGUCUGCAUGCCGCCGGGCGCCAUGCCUGCAGGUCGACUCUAGAAAACAUG,binding signal,PUM1 PUF domain R1-ERV,5.04 log2 enrichment (interaction score)
GGCUAGAACUAGUGGAUCCCCCGGCGCCCGGCGGCUCGAGCCCGGGUAAGUGUUAAUAGUCUGCAUGCCGCCGGGCGCCAUGCCUGCAGGUCGACUCUAGAAAACAUG,binding signal,PUM1 PUF domain R5-QAK,3.34 log2 enrichment (interaction score)
same,binding signal,PUM1 PUF domain R5-LNR,4.82 log2 enrichment (interaction score)
same,binding signal,PUM1 PUF domain R5-RFM,4.36 log2 enrichment (interaction score)
same,binding signal,PUM1 PUF domain R5-KCV,1.51 log2 enrichment (interaction score)
GGCUAGAACUAGUGGAUCCCCCGGCGCCCGGCGGCUCGAGCCCGGGUAAGUCUAAAUAGUCUGCAUGCCGCCGGGCGCCAUGCCUGCAGGUCGACUCUAGAAAACAUG,binding signal,PUM1 PUF domain R7-LWG,2.65 log2 enrichment (interaction score)
same,binding signal,PUM1 PUF domain R7-KWR,5.09 log2 enrichment (interaction score)
GGCUAGAACUAGUGGAUCCCCCGGCGCCCGGCGGCUCGAGCCCGGGUAAGUGUAAUUAGUCUGCAUGCCGCCGGGCGCCAUGCCUGCAGGUCGACUCUAGAAAACAUG,binding signal,PUM1 PUF domain R3-LWG,3.8 log2 enrichment (interaction score)
same,binding signal,PUM1 PUF domain R3-GYW,2.62 log2 enrichment (interaction score)
GGCUAGAACUAGUGGAUCCCCCGGCGCCCGGCGGCUCGAGCCCGGGUAAGUGUACAUAGUCUGCAUGCCGCCGGGCGCCAUGCCUGCAGGUCGACUCUAGAAAACAUG,binding signal,PUM1 PUF domain R4-TPC,5.9 log2 enrichment (interaction score)
GGCUAGAACUAGUGGAUCCCCCGGCGCCCGGCGGCUCGAGCCCGGGUAAGUGUAAGUAGUCUGCAUGCCGCCGGGCGCCAUGCCUGCAGGUCGACUCUAGAAAACAUG,binding signal,PUM1 PUF domain R3-LWG,6.06 log2 enrichment (interaction score)
GGCUAGAACUAGUGGAUCCCCCGGCGCCCGGCGGCUCGAGCCCGGGUAAGUGUCAAUAGUCUGCAUGCCGCCGGGCGCCAUGCCUGCAGGUCGACUCUAGAAAACAUG,binding signal,PUM1 PUF domain R5-RDR,3.41 log2 enrichment (interaction score)
same,binding signal,PUM1 PUF domain R5-KRW,2.58 log2 enrichment (interaction score)
same,binding signal,PUM1 PUF domain R5-KCV,2.63 log2 enrichment (interaction score)
GGCUAGAACUAGUGGAUCCCCCGGCGCCCGGCGGCUCGAGCCCGGGUAAGUUUAAAUAGUCUGCAUGCCGCCGGGCGCCAUGCCUGCAGGUCGACUCUAGAAAACAUG,binding signal,PUM1 PUF domain R7-LWG,5.68 log2 enrichment (interaction score)
GGCUAGAACUAGUGGAUCCCCCGGCGCCCGGCGGCUCGAGCCCGGGUAAGCGUAAAUAGUCUGCAUGCCGCCGGGCGCCAUGCCUGCAGGUCGACUCUAGAAAACAUG,binding signal,PUM1 PUF domain R8-PKR,3.72 log2 enrichment (interaction score)
same,binding signal,PUM1 PUF domain R8-GWR,5.66 log2 enrichment (interaction score)
GGCUAGAACUAGUGGAUCCCCCGGCGCCCGGCGGCUCGAGCCCGGGUAAGUGUAAAGAGUCUGCAUGCCGCCGGGCGCCAUGCCUGCAGGUCGACUCUAGAAAACAUG,binding signal,PUM1 PUF domain R2-RRG,2.19 log2 enrichment (interaction score)
GGCUAGAACUAGUGGAUCCCCCGGCGCCCGGCGGCUCGAGCCCGGGUAAGUAUAAAUAGUCUGCAUGCCGCCGGGCGCCAUGCCUGCAGGUCGACUCUAGAAAACAUG,binding signal,PUM1 PUF domain R7-KWR,2.7 log2 enrichment (interaction score)
GGCUAGAACUAGUGGAUCCCCCGGCGCCCGGCGGCUCGAGCCCGGGUAAGUGUAUAUAGUCUGCAUGCCGCCGGGCGCCAUGCCUGCAGGUCGACUCUAGAAAACAUG,binding signal,PUM1 PUF domain R4-TPC,5.59 log2 enrichment (interaction score)
GGCUAGAACUAGUGGAUCCCCCGGCGCCCGGCGGCUCGAGCCCGGGUAAGUGUAAAUAGUCUGCAUGCCGCCGGGCGCCAUGCCUGCAGGUCGACUCUAGAAAACAUG,binding signal,PUM1 PUF domain R8-PKR,2.74 log2 enrichment (interaction score)
same,binding signal,PUM1 PUF domain R8-GWR,5.13 log2 enrichment (interaction score)
same,binding signal,PUM1 PUF domain R5-LNR,1.95 log2 enrichment (interaction score)
same,binding signal,PUM1 PUF domain R5-IHE,3.04 log2 enrichment (interaction score)
same,binding signal,PUM1 PUF domain R3-LWG,2.39 log2 enrichment (interaction score)
same,binding signal,PUM1 PUF domain R3-GYW,5.68 log2 enrichment (interaction score)
same,binding signal,PUM1 PUF domain R7-QNE,4.09 log2 enrichment (interaction score)
same,binding signal,PUM1 PUF domain R3-TRG,3.15 log2 enrichment (interaction score)
same,binding signal,PUM1 PUF domain R6-VYQ,4.06 log2 enrichment (interaction score)
same,binding signal,PUM1 PUF domain R4-TPC,4.17 log2 enrichment (interaction score)
same,binding signal,PUM1 PUF domain R5-RFM,1.2 log2 enrichment (interaction score)
